Source: PubChem BioAssay
HT1080 IDH1KD tx = qHTS for induction of synthetic lethality in tumor cells producing 2HG: qHTS for the HT-1080-IDH1KD cell line; HT-1080 IDH1 knockdown viability, ATP luminescence, 48 h; Potency, µM (doses to about 46.1 µM), inactives show at the top dose activity, negative = toxicity, hits mostly cytotoxic; actives 2% (n = 360,000);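 also: 0% = DMSO wells and -100% = cell-free medium wells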
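CellTiter-Glo luminescence after 48 h compound exposure at 37 degrees C of IDH1-knockdown HT-1080 cells in 5% FBS RPMI. %Activity scaled between DMSO wells and cell-free media wells, with curves fitted and assigned curve classes.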
SW480 rereplic = A quantitative high throughput screen for small molecules that induce DNA re-replication in SW480 colon adenocarcinoma cells | SW480 DNA re-replication, Hoechst DNA content imaging, 48 h | Potency, µM (doses to about 46.1 µM), without a hit: top-dose re-replication activation, usual class: activators | AID 624297, 2012 | actives 1.8% (n = 340,000); also: % of control where 0% means no effect; nearly all actives have a fitted effect of over 55% in size
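250 cells/well; 23 nL cpd via pin tool; 48 hr, 37 C, 5% CO2; Hoechst 40 min; imager read of total nuclear intensity, ex 405/em 500-530 nm.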
KB-3-1 tox = qHTS assay for MDR1-selective chemotherapeutics: Primary screen using the parental adenocarcinoma cell KB-3-1. actives 1.4% (n = 400,000). KB-3-1 viability, CellTiter-Glo ATP luminescence, 72 h. AID 1347075, 2019. Potency, µM (highest dose often 46.1 µM), usual class: cytotoxic; also: % is scaled to controls: 0 for no effect and ±100 for the full control effect; nearly all actives have a fitted effect of over 60% in size
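Luminescent ATP read-out (CellTiter-Glo) measures survival of drug-naive KB-3-1 cells after 72 h compound exposure at 37 °C. Titration series was screened from lowest to highest concentration, with DMSO vehicle plates as background controls.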
KB-V1 MDR tox = qHTS assay for MDR1-selective chemotherapeutics: Primary screen using the drug-selected MDR subline cells KB-V1; KB-V1 MDR cells viability, CellTiter-Glo, 72 h; Potency, µM (doses to about 46.1 µM), usual class: cytotoxic; actives 3.4% (n = 400,000); AID 1347076, 2019; also: % is scaled to controls: 0 for no effect and ±100 for the full control effect; nearly all actives have a fitted effect of over 60% in size
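Cells of the MDR subline KB-V1 are plated, dosed with compound at multiple concentrations, and incubated 72 h at 37 degrees C; CellTiter-Glo is then added and luminescence read after 10 min.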
HT1080-NT tox = qHTS for induction of synthetic lethality in tumor cells producing 2HG: qHTS for the HT-1080-NT fibrosarcoma cell line; actives 1.6% (n = 360,000); Potency, µM (doses to about 46.1 µM), without a hit: at the highest dose activity, negative = less viability, usual class: cytotoxic; HT-1080-NT fibrosarcoma viability, CellTiter-Glo ATP luminescence, 48 h;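 also: NT is the 2HG producing partner of a matched IDH1 knockdown line; 0% = DMSO-treated cells and -100% = media-only wells without cells; nearly all actives have a fitted effect of over 55% in size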
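HT-1080-NT fibrosarcoma cells (2HG-overproducing), 750 cells/well in RPMI with 5% FBS, dosed after 2 h and incubated 48 h at 37C. CellTiter-Glo luminescence normalized to DMSO and no-cell wells; concentration-response curves fitted and classed.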
MCF10A rerep = A quantitative high throughput screen for small molecules that induce DNA re-replication in MCF 10a normal breast cells; actives 2.9% (n = 350,000); Potency, µM (highest dose often 46.1 µM), without a hit: top-dose activity, positive = re-replication, usual class: activators; MCF 10A DNA re-replication, Hoechst nuclear intensity, 48 h; AID 624296, 2012; also: % of control where 0% means no effect; nearly all actives have a fitted effect of over 50% in size
Active calls of the source: *; i = inactive; ? = inconclusive; . = no result given; [ ] = dose if it differs, or a comment. A selection: hits, their analogues and other compounds. The true share with any hit is near 7.9%. Calls follow the shape of the dose curve; as a rule, active = well fitted curve in the direction sought with a large enough effect; inconclusive = small, poorly fitted or top-dose-only effect, or another doubt; inactive = no such curve, though single readings can be large; an effect the other way counts as inactive or inconclusive. Potency is read from the fitted curve at half-maximal effect.

SMILES | HT1080 IDH1KD tx | SW480 rereplic | KB-3-1 tox | KB-V1 MDR tox | HT1080-NT tox | MCF10A rerep
COc1ccc(NC(=O)CSc2nnc(Cc3cccn3C)n2CCc2ccccc2)c(OC)c1 | ? | 2% | i | 3.3µM* | ? | ?
CCCCCn1c(=O)c(C(=O)NCc2ccccc2Cl)c(O)c2ccccc21 | 10% | -6% | ? | ? | 16% | 3%
C=CC[C@H](CC(=O)N(CCO)Cc1ccccc1)C(=O)NC[C@H](OC(=O)[C@@H](CC=C)CC(=O)OC(C)(C)C)c1ccccc1 | 0% | ? | ? | ? | -27% | ?
CCOc1cc2c(cc1OCC)-n1cccc1C(c1ccc(C)cc1C)NC2 (stereo unspecified) | 21µM* | ? | ? | ? | ? | ?
COc1ccc(OC)c(C2C(C#N)=C(N)Oc3c2c(C)nn3-c2cccc(Cl)c2)c1 (stereo unspecified) | ? | 6% | 23µM* | i | ? | ?
CC(C)N1CC=C(c2c[nH]c3ccccc23)CC1 | -20% | 12% | 2.1µM* | i | -16% | 41%
CCCCn1c(O)c(C(CC)=NCc2ccc(F)cc2)c(=O)[nH]c1=O | -10% | -4% | ? | 10µM* | 1% | 15%
Cc1cc(C(=O)C[N+]23CCN(CC2)CC3)c(C)n1-c1ccc(Br)cc1 | 10% | 30% | i | i | 3% | -17%
Cc1ccc(-n2c(=S)[nH]c3ccccc3c2=O)cc1C | -6% | . | i | i | 2% | .
C1CCCN(C2CCNCC2)CC1 | -3% | -5% | i | i | -16% | -4%
CCCCCCC(=O)c1c(O)n(-c2ccc(OC)cc2)c(=O)[nH]c1=O (tested in a mixture with another compound) | -7% | 6% | i | 8.2µM* | -18% | 4%
CCCCCCn1c(=O)c(C(=O)Nc2cnccn2)c(O)c2ccccc21 | ? | -5% | 2.1µM* | 1.3µM* | -21% | ?
CCOP(=O)(OCC)/C(=N/OC(=O)c1ccc(OC)cc1)C(N)=O | ? | ? | ? | i | -8% | ?
Cc1ccc(N/N=C/C=C/c2ccco2)cc1 | -6% | 21µM* | i | i | -28% | 12µM*
CN1CCc2cccc3c2C1Cc1ccc(O)c(O)c1-3 (stereo unspecified) | ? | ? | i | i | 23µM* | ?
CCCCCn1c(=O)c(C(=O)Nc2ccccn2)c(O)c2ccccc21 | -7% | 3% | i | 6.5µM* | -8% | -4%
O=c1[nH]sc2cc(F)ccc12 | ? | ? | i | i | ? | ?
CCC(=O)Nc1nc2ccccc2n1CCN(C)C | 1% | -9% | i | i | 2% | ?
CC[C@@]1(O)C(=O)OCc2c1cc1n(c2=O)Cc2cc3c(NC(=O)CN)cccc3nc2-1 | 1.8µM* | ? | i | i | 2.3µM* | ?
COc1cc(CN=C(C)c2c(O)n(C)c(=O)n(C)c2=O)cc(OC)c1 | -3% | -7% | ? | ? | 1% | 13%
O=C1OC(c2ccc([N+](=O)[O-])cc2)=N/C1=C/N1CC2CC(C1)c1cccc(=O)n1C2 (stereo unspecified) | -6% | -4% | i | i | 2% | 5%
Nc1cc(Cl)c2nonc2c1[N+](=O)[O-] | 12µM* | ? | 16µM* | ? | 7.3µM* | 3.3µM*
O=[N+]([O-])c1ccc(C[n+]2c(-c3ccccc3)cc(-c3ccccc3)cc2-c2ccccc2)cc1 | -14% | -1% | ? | i | -19% | 24%
N#Cc1cc2c(nc1SCC(=O)Nc1cccc(C(F)(F)F)c1)C1CCN2CC1 | . | . | ? | 9.2µM* | . | .
c1ccc(C2(NC3=NCCO3)CCCCC2)cc1 | -11% | . | i | i | -6% | .
SMILES | HT1080 IDH1KD tx | SW480 rereplic | KB-3-1 tox | KB-V1 MDR tox | HT1080-NT tox | MCF10A rerep
N#CC1=C(N)Oc2c(c(=O)sc3ccccc23)C1c1cccnc1 (stereo unspecified) | 4.6µM* | 15µM* | ? | i | 3.3µM* | 8.2µM*
CCCCCCC(=O)c1c(O)n(-c2ccccc2OC)c(=O)[nH]c1=O (tested in a mixture with another compound) | 16% | -15% | i | ? | 6% | 14%
CCCOP(=O)(OCCC)C(Nc1cccc(C(F)(F)F)c1)c1ccc(C)cc1 (stereo unspecified) | ? | ? | ? | 12µM* | ? | -8%
COCCOC(=O)c1c(C)n(C)c2ccc(OC(=O)N(C)C)cc12 | -1% | -13% | i | i | 1% | -12%
CCCCN1C(=O)C(C2c3ccccc3C(=O)N2Cc2ccccc2)C(=O)NC1=S (stereo unspecified) | -3% | 2% | i | i | -5% | 6%
Cc1ccccc1NC(=O)Cc1nc(COC(=O)Cc2ccccc2)cs1 | -8% | -15% | i | ? | -10%[9.24 µM] | 7%
Cc1ccccc1NCC(=O)N/N=C/C(Br)=C/c1ccccc1 | 18µM* | 7% | ? | ? | ? | 0%
NC(Cc1ccc(O)cc1)C(=O)NN=Cc1ccc(N(CCCl)CCCl)cc1 (stereo unspecified) | -9% | ? | i | i | ? | 22%
CCC(CO)Nc1ccc([N+](=O)[O-])c2cccnc12 (stereo unspecified) | -4% | -11% | ? | 18µM* | -7% | 1%
Cc1nn(Cc2ccccc2)c(Cl)c1C(=O)OCC(=O)Nc1cccc2ccccc12 | -2% | -1% | ? | 16µM* | -7% | ?
Cc1c(C=O)c2ccccc2n1Cc1ccc([N+](=O)[O-])cc1 | -24% | -2% | i | 10µM* | -16% | 0%
CN(C)c1ccc(/C=C2/C(=O)NC(=O)N(Cc3ccco3)C2=O)cc1 | 6% | -2% | i | i | 7% | -2%
CC[C@@]1(O)C(=O)OCc2c1cc1n(c2=O)Cc2cc3ccccc3nc2-1 | . | . | ? | i | . | .
COc1ccccc1NC(=O)COC(=O)c1cn(C)c2ccccc12 | 5% | -5% | i | 9.2µM* | -1% | 9%
Cc1nonc1OCCNc1ccc([N+](=O)[O-])c2cccnc12 | -13% | 0.52µM* | i | ? | -14% | 5%
